Compound activity from PubChem BioAssay.
AMA1-RON2 inh = AMA1-RON2 (P. falciparum) interaction inhibition; Potency, µM (top dose mostly 58.2 µM), without a hit: top-dose activity change, negative = inhibition, hits mostly inhibitors; AID 720542; AlphaScreen AMA1-biotinylated RON2 peptide binding; hit rate 0.2% among 360,000;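 further: 0% = vehicle wells and -100% = peptide control; nearly all actives have a fitted effect of over 45% in size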
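AMA1 (3D7) with his tag at 25 nM final met compounds first, then biotinylated RON2 peptide at 25 nM; detection used donor plus acceptor beads, 10 µg/mL apiece, read by AlphaScreen after 30 min at room temperature.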
Pf growth 48h = P. falciparum growth inhibition at 48 hours (one generation); P. falciparum luciferase growth in erythrocytes, 48 h; Potency, µM (top dose mostly 28.7 µM), without a hit: at the top dose activity change, negative = inhibition, actives largely listed as inhibitors; hit rate 5.9% among 310,000; AID 504832
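A one-generation exposure of luciferase-tagged malaria parasites in RPMI 1640/Albumax erythrocyte culture, 37 C and 5% CO2. Inhibition is inferred from decreased luminescence after adding detection reagent.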
Pf growth 96h = inhibits malaria parasite growth, 96 h; P. falciparum luciferase reporter growth, 96 h; Potency, µM (highest dose often 28.7 µM), inactives show at the highest dose activity change, negative = inhibition, actives largely listed as inhibitors; hit rate 6.9% among 320,000; AID 504834
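Two parasite generations (96 h, 37 C, 5% CO2) of compound exposure in infected erythrocytes (0.05% parasitemia, 2% hematocrit). Luciferase-reporter P. falciparum; decreased luminescence indicates inhibited growth, aimed at apicoplast-acting delayed death.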
HCV inh = blocks hepatitis C virus; Huh7.5.1 HCVcc-Cre infection, luciferase reporter, 44 h; Potency, µM (series often up to 41.8 µM), inactives show top-dose activity change, negative = inhibition, actives largely listed as inhibitors; hit rate 3.4% among 340,000; AID 651820
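Infectious HCV cell culture screen: compound-treated cells (1,000/well, pre-plated 4 h) are infected with HCVcc-Cre at roughly 0.5 moi and grown 44 h. Infection is quantified by luciferase signal after 15 min substrate incubation at room temperature.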
* = called active by the depositor; ? = inconclusive; . = no result shown; [ ] = remark or other dose. An excerpt weighted towards active compounds, which were near 11% of everything screened. The call rests on the fitted dose curve; in most records, active means well fitted curve in the direction sought with a large enough effect; inconclusive means small, poorly fitted or top-dose-only effect, or another doubt; inactive means no such curve, though single readings can be large; an effect the other way counts as inactive or inconclusive. Unless noted, on the % scale 0 is the no-effect control and ±100 the full control effect; potency means the concentration at half of the fitted maximal effect.

SMILES	AMA1-RON2 inh	Pf growth 48h	Pf growth 96h	HCV inh
O=[N+]([O-])c1ncccc1OCc1ccc(Cl)c(Cl)c1	-2.7%	26.0%	17.7%	-16.7%
c1coc(-c2ccnc3ncnn23)c1	0.0%	-12.2%	10.9%	24.5%
Cc1ccc(N(CC(O)CN2CCOCC2)S(=O)(=O)c2ccc([N+](=O)[O-])cc2)cc1 (centres undefined)	3.0%	-18.7%	-20.1%	31.5%
COc1ccc(Br)cc1/C=N/N1CCN(Cc2ccccc2Cl)CC1	8.91µM*	0.0%	16.5%	?
O=C(CN1CCN(c2ccc(F)cc2)CC1)N1N=CCC1c1ccccc1 (centres undefined)	-9.2%	0.8%	?	11.2µM*
CN(C1=NC(=O)C(CC(=O)Nc2ccc(Br)cc2)S1)c1ccc(O)cc1 (centres undefined)	16.7%	-11.3%	5.22µM*	?
Cc1ccc(N(Cc2ccccc2)C(=O)c2cccc(S(=O)(=O)N3CCOCC3)c2)cc1	-14.1%	10.4µM*	10.4µM*	-11.0%
COC(=O)C1=NN(c2ccc(C)cc2)C2(S1)SC(C(C)=O)=C(C)N2c1ccccc1 (centres undefined)	-5.8%	10.4µM*	.	12.9%
Cc1cc2oc(=O)cc(CN3CCN(S(=O)(=O)c4ccc5c(c4)OCCO5)CC3)c2cc1C	1.1%	?	?	7.08µM*
Cc1ccc(C)c(NC(=S)Nc2cccc3cnccc23)c1	9.0%	?	9.28µM*	?
COc1ccc(NC(=O)/C=C/c2cc(Br)ccc2OC)cc1	33.3%	-5.3%	18.1%	?
Cc1ccc(C)c(-n2c3nc(=O)n(C)c(=O)c-3cc3ccccc32)c1	0.1%	0.0%	-22.0%	-23.7%
CCN(CC)C(=O)c1sc(NC(=O)c2ccc(C)c([N+](=O)[O-])c2)c(C#N)c1C	3.0%	6.7%	6.6%	11.3%
CCOC(=O)C1CCCN(C(=O)c2cn(CC)c3ccc(S(=O)(=O)N4CCCC4)cc3c2=O)C1 (centres undefined)	8.2%	11.7µM*	.	-1.3%
Cc1c(C(=O)Nc2cccc(F)c2)cnn1-c1ccccc1	-3.4%	262.1%	-11.2%	11.2µM*
Cc1ccc(C(=O)N/C(=C/c2ccc(C(C)C)cc2)C(=O)NCCCN2CCOCC2)cc1	-5.6%	-5.7%	?	-7.7%
CCCCc1nnc(SCCSc2nnc(CCCC)n2N)n1N	-14.7%	-11.6%	13.1µM*	-11.1%
C=CCn1c(COc2ccc3c(c2)CCCC3)nnc1SCC(=O)Nc1cccc(SC)c1	-8.1%	-22.3%	-7.0%	11.2µM*
CCOc1ccc(C(C(=O)NC2CCCCC2)N(C(=O)Cc2cccs2)c2ccc(-n3cnnn3)c(OC)c2)cc1 (centres undefined)	-8.3%[11.6 µM]	10.4µM*	7.38µM*	-6.1%
COc1cccc(-c2cn(-c3cccc(C(F)(F)F)c3)c(=S)[nH]2)c1	53.0%	10.4µM*	?	?
O=C(c1cc(-c2ccccc2)on1)N1CCN(C(=O)c2ccco2)CC1	-0.8%	33.4%	1.0%	16.6%
CC1(OC(=O)c2cccs2)C(=O)C=C2C=C3CCCN3C=C2C1=O (centres undefined)	?	62.3%	41.7%	-5.9%
COc1cc(OC)c2c(C)cc(=O)oc2c1C(CCN1CCOCC1)c1ccc2c(c1)OCO2 (centres undefined)	-12.6%	?	?	?
Cn1c(=O)c2sccc2n(Cc2cccc(Br)c2)c1=O	4.2%	31.4%	?	11.2µM*
CCCOc1cccc(-c2cc(C(=O)NNC(=S)NCC)c3ccccc3n2)c1	63.9%	10.4µM*	.	-23.8%
SMILES	AMA1-RON2 inh	Pf growth 48h	Pf growth 96h	HCV inh
Cc1c(C(=O)N2CCN(c3ccccc3F)CC2)sc2nc(-c3ccccc3)cn12	0.1%	2.1%	1.85µM*	?
Ic1ccc(N2CCN(Cc3c[nH]c4ncccc34)CC2)cc1	-23.7%	?	?	?
O=C(CSc1nc(-c2ccccc2)cc(=O)[nH]1)Nc1ccc(F)c(F)c1	1.6%	1.1%	29.4%	12.6%
Cc1cc(C)c(OCC(O)CN2CCN(C(=O)c3ccccc3)CC2)c(C)c1 (centres undefined)	-27.0%	?	6.57µM*	-11.3%
CCCCNC(=O)CSc1nc2ccccc2c(=O)n1C1CCCC1	11.3%	13.1µM*	55.7%	?
O=c1c2c(-c3ccco3)csc2nc(SCc2cn3cccnc3n2)n1-c1ccccc1	15.8µM*	7.38µM*	9.28µM*	-26.5%
CC1=NN(c2ccccc2)C(=O)C1=Cc1ccccc1	-5.2%	.	.	.
Nc1cc(-c2cccc(F)c2)nn1S(=O)(=O)c1cccc2nsnc12	-2.8%	-16.7%	1.65µM*	-3.2%
NC(=O)c1nsc(C(=O)N(c2ccccc2F)C(C(=O)NCc2ccc(F)cc2)c2ccc(O)cc2)c1N (centres undefined)	-4.9%	?	-19.6%	3.55µM*
CCCn1c(=N)c(C(=O)NCC2CCCO2)cc2c(=O)n3cccc(C)c3nc21 (centres undefined)	-9.5%	8.9%	11.1%	11.0%
COc1ccc(N2CCN(C(=O)c3cc(-c4cccs4)nc4ccccc34)CC2)cc1	12.6µM*	?	?	?
NNC(=O)CN1C(c2ccccc2Br)=Nc2ccc(Br)cc2C1c1ccccc1 (centres undefined)	23.9%	?	?	7.7%
Cc1ccc2cc(CN(Cc3nnnn3C3CCCCC3)CC3CCCO3)c(=O)[nH]c2c1 (centres undefined)	-5.8%	?	-9.9%	-21.2%
COc1ccc(NC(=O)Cc2c(F)cccc2Cl)c(OC)c1	-2.6%	10.2%	-15.0%	?
CCn1cc(C(=O)N(C)CC(OC)OC)c(=O)c2cc(S(=O)(=O)N3CCOCC3)ccc21	22.4%	15.9%	6.57µM*	14.7%
O=C(CN1CCN(C(c2ccccc2)c2ccccc2)CC1)N1N=CCC1c1ccccc1 (centres undefined)	-13.4%	?	11.7µM*	?
Cc1cccc(NC(=O)N2CCCc3ccccc32)c1C	10.7%	21.8%	7.6%	5.0%
Cc1cc(C)c2c(N)c(C(=O)c3ccc(Br)cc3)oc2n1	13.9%	5.2%	15.0%	?
Cc1cc(C)n(C(C)CC(=O)Nc2ccc(-c3ccno3)cc2)n1 (centres undefined)	5.7%	?	0.522µM*	14.6%
CCc1ccc(CNC(=O)CCCn2c(=O)c3cccn3c3cccnc32)cc1	2.6%	-5.7%	-20.0%	10µM*
Cc1ccc(NC(=O)CNC2CCCCC2)cc1Cl	13.7%	?	0.738µM*	-20.8%
SC(COCc1ccccc1)CN1CCN(Cc2ccc3c(c2)OCO3)CC1 (centres undefined)	25.1µM*	?	8.28µM*	-25.6%
CCCCN(C(=O)c1cc2c(s1)CCC2)c1c(N)n(CCCC)c(=O)[nH]c1=O	-11.4%	-0.1%	8.5%	11.2µM*
N/C(=N\OC(=O)COc1ccccc1)c1cccnc1	23.4%	-17.3%	-9.1%	14.8%
Cc1ccc(NC(=O)CNc2ccccc2N2CCCC2=O)cc1S(=O)(=O)N1CCCCC1	2.6%	10.4µM*	9.28µM*	?
Cc1cccc(NC(=O)C(C)Sc2nc3nc(C)cc(C)n3n2)c1 (centres undefined)	14.9%	.	.	-1.7%
COc1cccc(NC(=O)CN2CCN(S(=O)(=O)c3ccc(C(C)C)cc3)CC2)c1	-4.4%	?	11.7µM*	-2.9%
